# Results reported in PubChem BioAssay AID1851 (National Center for Advancing Translational Sciences (NCATS), 2009).
# Where “and” joins values, the source holds several entries; their conditions need not be identical. Equal values may be shown once. The campaign covered roughly 16,000 compounds. About 5,800 (36%) were called active. Not shown: some 23% with an inconclusive outcome. Calls come from the whole dose curve; as a rule, active = well fitted curve in the direction sought with a large enough effect; inconclusive = small, poorly fitted or top-dose-only effect, or effect the other way; inactive = no such curve, though single readings can be large or run the other way. This is one part of the list.
# Molecular target: Cytochrome P450 2C19 (Homo sapiens) (UniProt P33261)
# Sequence (P33261 whole entry, looked up): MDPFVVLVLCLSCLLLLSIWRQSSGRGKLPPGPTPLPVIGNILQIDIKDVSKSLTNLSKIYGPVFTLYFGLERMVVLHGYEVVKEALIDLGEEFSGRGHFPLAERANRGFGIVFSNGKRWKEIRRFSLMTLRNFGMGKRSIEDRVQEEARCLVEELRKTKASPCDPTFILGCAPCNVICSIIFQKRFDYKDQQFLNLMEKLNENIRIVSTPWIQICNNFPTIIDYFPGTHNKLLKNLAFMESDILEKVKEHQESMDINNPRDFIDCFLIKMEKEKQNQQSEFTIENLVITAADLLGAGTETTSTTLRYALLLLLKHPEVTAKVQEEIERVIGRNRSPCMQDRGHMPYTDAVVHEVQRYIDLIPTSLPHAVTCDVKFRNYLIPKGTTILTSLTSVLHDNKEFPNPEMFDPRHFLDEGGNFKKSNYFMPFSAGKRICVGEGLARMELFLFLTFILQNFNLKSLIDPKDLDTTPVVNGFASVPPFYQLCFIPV
# Experiment: Cytochrome panel assay with activity outcomes
# Details: recombinant CYP, pro-luciferin dealkylation, luminescence, p450-cyp2c19; series mostly up to 57.1 µM; activity, negative = inhibition: at the top concentration
# % is set by controls: 0 for no effect and ±100 for the full control effect.
Compound,"activity, negative = inhibition",AC50
CCC(=O)N[C@@H]1Cc2ccccc2[C@@H](c2ccccc2)C1,–,7.94 µM (active)
CCn1ccc(C(=O)NC2=C(C#N)CCC2)n1,-26.6% (inactive),–
COC(=O)C(NS(=O)(=O)c1ccc(NC(C)=O)cc1)C(C)C (stereo not drawn),–,3.16 µM (active)
Cc1cc(=O)n2c3ccccc3n(CC(O)CN3CCCCC3)c2c1C#N (stereo not drawn),-17.8% (inactive),–
CN(C)c1ccc(/C=C2/C(=O)Nc3ccccc32)cc1,-24.9% (inactive),–
CCOC(=O)N1CCN(S(=O)(=O)c2ccc3[nH]cc(C(=O)O)c(=O)c3c2)CC1,-23.3% (inactive),–
O=S(Cc1ccc(Br)cc1)Cc1nnc(SCc2ccc(Cl)cc2)n1-c1ccccc1 (stereo not drawn),–,10 µM (active)
O=C(CCN1CCN(CC(=O)Nc2ccccc2Cl)CC1)Nc1ccccc1F,–,2.51 µM (active)
COc1cccc(NC(=O)COC(=O)c2c3c(nc4ccccc24)CCC(C)C3)c1 (stereo not drawn),–,3.98 µM (active)
CC(C)(C)c1ccc(O)c(CN(Cc2c(O)ccc3ccccc23)C2CCCCC2)c1,–,2 µM (active)
Cc1c(CCO)c(=O)n(C)n1C(=O)c1ccc(F)cc1,–,17.8 µM (active)
CCCNC(=O)OC[C@@H]1O[C@H](CCO/N=C(\C)CCN2CCCc3nc(C)c(C)cc32)C=C[C@@H]1Oc1ccc(OC)cc1,-43.5% [at 11.4 µM] (inactive),–
CO[C@H]1COC(=O)C/C=C\[C@@H](C)COC(=O)[C@@H](CCSC)NC(=O)C/C=C\[C@@H]1C,-53.8% [at 11.4 µM] (inactive) and -16.1% [at 11.4 µM] (inactive),–
CCCNC(=O)OC[C@@H]1O[C@H](CCO/N=C(\C)CCN2CCCCc3nc(C)c(C)cc32)C=C[C@@H]1Oc1ccc(OC)cc1,-12.9% [at 11.4 µM] (inactive),–
COc1cc(NC(=O)c2c(F)cccc2F)nc(OC)n1,-15.5% (inactive),–
CN1CCN(CCCNC(=O)c2ccc(CSCc3cccc(Cl)c3)o2)CC1,-20.9% (inactive),–
CN(C)c1ncc2nc(-c3ccc(F)cc3)c(=O)n(C3CC3)c2n1,-35.1% (inactive),–
Cc1cccc(CNc2ccnc(-c3cccc(C#N)c3)n2)c1,–,2.51 µM (active)
CC[C@@H](CS(=O)(=O)O)[N+](=O)[O-],45% [at 11.4 µM] (inactive),–
O=c1nc2ccccc2c2n1C[C@H](CN1CCN(c3ccccc3)CC1)N2,-14.1% (inactive),–
N#Cc1c(-c2ccccc2)nc2n(c1=O)CCS2,–,15.8 µM (active)

Compound,"activity, negative = inhibition",AC50
O=C(O)c1ccc(C(=O)c2ccccc2)c(C(=O)O)c1,33.3% [at 11.4 µM] (inactive),–
COc1cccc(CNCCNC(=O)c2nonc2N)c1,–,15.8 µM (active)
COc1ccccc1-c1cncnc1NCc1cccc(C)c1,–,0.398 µM (active)
COCc1nc2c([nH]1)c(=O)n(C)c(=O)n2CC(C)C,-17% (inactive),–
Nc1nonc1-c1nc2ccccc2n1Cc1ccc(F)cc1Cl,–,0.0794 µM (active)
COc1cc(NC(=O)c2ccccc2Cl)ccc1NC(=O)c1ccco1,–,8.91 µM (active)
O=C1NC(=O)C(c2ccccc2)(c2ccccc2)N1,10.9% (inactive),–
O=C(Oc1ccc2ccccc2c1Br)N1CCCCCC1,–,1.78 µM (active)
CCOC(=O)c1c(NC(=O)/C=C/c2ccc3c(c2)OCO3)sc(C)c1C,-10.8% (inactive),–
CC(C)[C@@H]1[C@H]2CC[C@H](C2)[C@H]1N,-13.4% (inactive),–
CC(C)Nc1cc(C(F)(F)F)nc(-c2ccccn2)n1,-40.7% (inactive),–
CC(C)CN=C(N)N=C(N)N,-8.28% [at 11.4 µM] (inactive),–
CNS(=O)(=O)c1ccccc1C(=N)c1ccccc1,-10% [at 11.4 µM] (inactive),–
CC(=O)OC[C@@H]1O[C@H](C/C=N\O[C@@H](C)CN2CCCCc3nc(C)c(C)cc32)C=C[C@@H]1OC(C)=O,34.1% [at 11.4 µM] (inactive),–
CCCCN(CC)C(=O)Cc1ccccc1OC,–,4.47 µM (active)
CN(C)C(=O)c1ccc(-c2nc(NCc3cccs3)c3ccccc3n2)cc1,–,10 µM (active)
Cc1ccc(CN2CC34C=CC(O3)C(C(=O)NCc3ccc5c(c3)OCO5)C4C2=O)cc1 (stereo not drawn),–,15.8 µM (active)
Cc1cc2c(nc1C)CCCCN2C[C@H](C)O/N=C\[C@@H](C)[C@H](OCc1ccccc1)C(C)C,-20.8% [at 11.4 µM] (inactive),–
CN(C)c1ccc(-c2nccc(NCc3ccccc3)n2)cc1,–,25.1 µM (active)
Cn1c(=O)n(C)c2cc([N+](=O)[O-])c(N3CCN(C(=O)c4ccccc4Cl)CC3)cc21,–,17.8 µM (active)
O=c1c(-c2ccc(F)cc2)nc2cnc(Nc3ccccc3)nc2n1Cc1cccs1,-8.61% (inactive),–

Compound,"activity, negative = inhibition",AC50
O=C(CNc1cccc(Cl)c1)c1ccc(Cl)cc1,–,2 µM (active)
COc1ccc(/C=C2\SC(=O)N(CCNC(=O)C3CC(=O)N(c4ccccc4)C3)C2=O)cc1 (stereo not drawn),–,14.1 µM (active)
COC(=O)c1cc(=O)[nH]c(=O)[nH]1,23% [at 11.4 µM] (inactive),–
O=C(Nc1nnc(C2CC2)s1)c1ccncc1,–,17.8 µM (active)
O=C(O)Cc1cccnc1,9.66% [at 11.4 µM] (inactive),–
CC1(C)O[C@H]2C[C@@H]3[C@H]4CCC5=CC(=O)CC[C@@]5(C)[C@]4(F)[C@@H](O)C[C@@]3(C)[C@@]2(C(=O)CCl)O1,-28.9% [at 25.6 µM] (inactive),–
CCOC(=O)c1c(NC(=S)NC(=O)c2cnn(CC)c2)sc2c1CCC(C)C2 (stereo not drawn),-22% (inactive),–
C[C@@H]1CC[C@@H]2C(=O)N3[C@@H](CC[C@@H](C)[C@@H]3c3ccc(-c4ccco4)cc3)C(=O)N2[C@H]1c1ccc(-c2ccco2)cc1,0.199% [at 11.4 µM] (inactive),–
Cc1noc(C)c1C(=O)N1CCC[C@@]2(CCN(C(=O)Nc3ccccc3)C2)C1,-2.9% (inactive),–
Nc1nc(N)c(CCCCc2ccccc2)c(N)n1,-22.9% [at 11.4 µM] (inactive),–
O=C(O)[C@@H](O)c1ccc(F)cc1,10.1% [at 11.4 µM] (inactive),–
CCC(C)n1c(NC(=O)c2ccccc2)c(C#N)c2nc3ccccc3nc21 (stereo not drawn),–,28.2 µM (active)
C[C@@H](C(=O)Nc1ccc2ccccc2c1)[C@H]1C[C@]1(C)[C@H](NC(=O)OCc1ccccc1)c1ccccc1,–,1 µM (active)
C=CC[C@@H]1C=C[C@H](ON=C(C)C)[C@H](CO)O1,-4.34% [at 11.4 µM] (inactive),–
CNCC[C@H](Oc1ccccc1C)c1ccccc1,-21.1% (inactive),–
CC(C)(CC(=O)Nc1ccccc1)C(=O)O,43% [at 11.4 µM] (inactive),–
CCCCCN=c1ccn(Cc2ccccc2)c2ccccc12,–,0.251 µM (active)
Cc1ccccc1-c1nc(-n2ccnc2)c2ccccc2n1,–,5.01 µM (active)
CN(C)Cc1ccccc1-c1nc(NCc2ccccc2)c2ccccc2n1,-36.4% (inactive),–
Nc1nnc(C(c2ccccc2)c2ccccc2)s1,–,22.4 µM (active)
COC(=O)N1CCC2(CC1)CCN(c1cccc(-c3ccccc3)c1)CC2,-33% (inactive),–

Compound,"activity, negative = inhibition",AC50
COc1ccccc1NC(=O)CSc1nc2ccccc2cc1Cc1ccccc1,–,0.0398 µM (active)
CCCCCCCCSc1nnc(CSc2nc3nc(C)cc(C)n3n2)o1,–,7.94 µM (active)
Nc1n[nH]c2ccccc12,-23.5% [at 11.4 µM] (inactive),–
COc1ccc(C=O)cc1COc1ccc(C)cc1[N+](=O)[O-],–,2.24 µM (active)
O=C(Nc1cccc2ccccc12)c1cn(-c2ccccc2)nc1-c1cccs1,–,6.31 µM (active)
Cc1cc(OCCn2cc(/C(N)=N/O)c3ccccc32)ccc1Cl,–,0.708 µM (active)
COc1ccccc1NS(=O)(=O)c1cccc(C(=O)OCC(=O)Nc2cc(C)on2)c1,–,7.94 µM (active)
C[C@@H](N1CCOCC1)[C@@](O)(c1ccccc1)c1ccccn1,5.67% [at 11.4 µM] (inactive),–
COc1ccc(-c2nnn(CC(=O)N(CC(=O)NCCC(C)C)Cc3cccs3)n2)cc1OC,–,1.12 µM (active)
Cc1nn(C)c(Cl)c1NC(=O)OCc1ccc(F)cc1,–,7.08 µM (active)
COc1ccc(CNC(=O)c2csc(Cc3ccc(OC)cc3)n2)cc1,–,8.91 µM (active)
C=CCN1C(=O)CN=C1Nc1ccccc1,-10.4% (inactive),–
COC(=O)COc1ccc(/C=C2/SC(=O)N(CC(=O)N3CCCC3)C2=O)cc1Br,-5.79% (inactive),–
O=C1C(=O)c2ccccc2C(O)=C1C(C1=C(O)c2ccccc2C(=O)C1=O)c1ccc(Cl)cc1,–,3.98 µM (active)
O=C(Oc1ccccc1)N1CCC[C@@]2(CCN(c3ccncc3)C2)C1,–,5.01 µM (active)
CCN(CC)S(=O)(=O)c1ccc(OC)c(NC(=O)c2cc([N+](=O)[O-])ccc2Cl)c1,-26.7% (inactive),–
COc1ccc2[nH]cc(CCNc3ccnc(-c4ccc5c(c4)OCO5)n3)c2c1,–,0.631 µM (active)
CC(C)CO/N=C1/C[C@@H](O)[C@@H](O)[C@@H]2[C@@H]3C(=O)N(Cc4ccc5c(c4)OCO5)C(=O)[C@H]3CC[C@H]12,–,3.98 µM (active)
COc1cccc(-c2cncnc2NCc2ccccc2OC)c1,–,2 µM (active)
Cc1cc(C)c(S(=O)(=O)Nc2ccccc2C(F)(F)F)c(C)c1,–,0.1 µM (active)
